Our source for the inhibition values is ChEMBL document CHEMBL1961873, “Compounds: GSK PKIS; Assays: Nanosyn kinase panel” (2012).

Where “and” joins values, the source holds several entries; their conditions need not be identical. Equal values may be shown once.

Experiment [1] has as its target Serine/threonine-protein kinase MARK2 (Homo sapiens) (UniProt Q7KZI7). The settings on record: at 1 µM.
For experiment [2], the target named is PAS domain-containing serine/threonine-protein kinase (Homo sapiens) (UniProt Q96RG2). The conditions noted are these: at 0.1 µM.
PAS domain-containing serine/threonine-protein kinase (Homo sapiens), sequence (Q96RG2 whole entry, the tested form may be a part): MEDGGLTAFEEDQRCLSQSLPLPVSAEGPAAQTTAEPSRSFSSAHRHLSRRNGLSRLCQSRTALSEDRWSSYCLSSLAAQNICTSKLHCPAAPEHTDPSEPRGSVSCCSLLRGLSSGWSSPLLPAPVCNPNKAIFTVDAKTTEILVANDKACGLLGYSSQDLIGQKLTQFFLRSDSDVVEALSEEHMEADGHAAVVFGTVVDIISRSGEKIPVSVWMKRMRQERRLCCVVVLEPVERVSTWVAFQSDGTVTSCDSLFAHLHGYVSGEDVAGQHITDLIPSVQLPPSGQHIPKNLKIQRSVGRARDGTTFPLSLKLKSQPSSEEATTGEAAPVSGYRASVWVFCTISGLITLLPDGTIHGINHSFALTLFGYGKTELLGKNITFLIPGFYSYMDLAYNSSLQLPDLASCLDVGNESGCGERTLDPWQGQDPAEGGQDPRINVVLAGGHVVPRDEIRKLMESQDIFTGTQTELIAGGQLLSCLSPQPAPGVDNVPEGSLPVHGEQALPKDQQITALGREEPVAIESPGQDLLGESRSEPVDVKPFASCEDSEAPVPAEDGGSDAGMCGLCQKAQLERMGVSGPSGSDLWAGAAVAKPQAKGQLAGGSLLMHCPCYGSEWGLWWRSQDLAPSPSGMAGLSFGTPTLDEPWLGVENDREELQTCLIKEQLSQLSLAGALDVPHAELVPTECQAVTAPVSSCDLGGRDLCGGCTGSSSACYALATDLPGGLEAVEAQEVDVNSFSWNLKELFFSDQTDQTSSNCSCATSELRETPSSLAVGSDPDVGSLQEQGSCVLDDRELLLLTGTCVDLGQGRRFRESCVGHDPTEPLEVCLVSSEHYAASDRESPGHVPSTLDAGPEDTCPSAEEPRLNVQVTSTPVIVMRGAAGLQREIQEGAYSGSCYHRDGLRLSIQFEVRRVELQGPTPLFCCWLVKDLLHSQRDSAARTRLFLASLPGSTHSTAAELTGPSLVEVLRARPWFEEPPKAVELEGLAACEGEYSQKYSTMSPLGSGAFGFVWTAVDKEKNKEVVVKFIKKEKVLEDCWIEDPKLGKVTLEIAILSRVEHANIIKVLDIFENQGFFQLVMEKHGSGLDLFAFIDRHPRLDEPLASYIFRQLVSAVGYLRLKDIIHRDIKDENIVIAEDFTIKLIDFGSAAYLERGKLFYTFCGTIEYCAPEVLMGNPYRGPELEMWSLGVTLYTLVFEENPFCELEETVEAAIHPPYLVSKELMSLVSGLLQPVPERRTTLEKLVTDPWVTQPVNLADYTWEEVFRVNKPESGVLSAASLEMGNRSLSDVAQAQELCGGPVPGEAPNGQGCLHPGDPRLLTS
The target is the same in experiment [3]. The conditions noted are these: at 1 µM.
The target of experiment [4] is Phosphorylase b kinase gamma catalytic chain, skeletal muscle/heart isoform (Homo sapiens) (UniProt Q16816). The conditions noted are these: at 0.1 µM.
Phosphorylase b kinase gamma catalytic chain, skeletal muscle/heart isoform (Homo sapiens), sequence (Q16816 whole entry, looked up, canonical isoform): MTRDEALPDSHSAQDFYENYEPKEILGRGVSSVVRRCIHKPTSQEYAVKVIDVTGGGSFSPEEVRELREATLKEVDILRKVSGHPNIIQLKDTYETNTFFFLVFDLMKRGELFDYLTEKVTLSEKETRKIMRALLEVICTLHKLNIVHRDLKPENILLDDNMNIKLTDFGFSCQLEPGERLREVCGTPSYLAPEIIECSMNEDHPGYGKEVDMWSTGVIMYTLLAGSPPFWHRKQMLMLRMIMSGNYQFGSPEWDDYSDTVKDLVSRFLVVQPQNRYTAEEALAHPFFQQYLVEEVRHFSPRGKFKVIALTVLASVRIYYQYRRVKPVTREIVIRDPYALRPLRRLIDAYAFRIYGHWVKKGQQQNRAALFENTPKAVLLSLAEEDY
For experiment [5] the target is unchanged. The settings on record: at 1 µM.
Experiment [6] deals with T1, Phosphorylase b kinase gamma catalytic chain, liver/testis isoform (Homo sapiens) (UniProt P15735).
T1 sequence (whole entry): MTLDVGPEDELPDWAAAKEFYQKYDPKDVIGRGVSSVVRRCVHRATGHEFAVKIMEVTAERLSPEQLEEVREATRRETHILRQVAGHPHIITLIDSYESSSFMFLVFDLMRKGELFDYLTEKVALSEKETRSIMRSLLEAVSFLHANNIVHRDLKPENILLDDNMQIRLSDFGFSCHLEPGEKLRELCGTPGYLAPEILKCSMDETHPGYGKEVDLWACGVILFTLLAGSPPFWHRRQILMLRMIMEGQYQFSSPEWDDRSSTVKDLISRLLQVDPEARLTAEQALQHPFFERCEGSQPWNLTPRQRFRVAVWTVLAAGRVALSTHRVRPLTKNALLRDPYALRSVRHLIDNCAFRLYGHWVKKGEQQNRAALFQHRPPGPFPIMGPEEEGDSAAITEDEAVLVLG
The conditions noted are these: at 0.1 µM.

The target of experiment [7] is T1, Phosphorylase b kinase gamma catalytic chain, liver/testis isoform (Homo sapiens). The conditions noted are these: at 1 µM.
Experiment [8] deals with Serine/threonine-protein kinase pim-1 (Homo sapiens) (UniProt P11309). The settings on record: at 0.1 µM.
Serine/threonine-protein kinase pim-1 (Homo sapiens), sequence (P11309 whole entry, looked up): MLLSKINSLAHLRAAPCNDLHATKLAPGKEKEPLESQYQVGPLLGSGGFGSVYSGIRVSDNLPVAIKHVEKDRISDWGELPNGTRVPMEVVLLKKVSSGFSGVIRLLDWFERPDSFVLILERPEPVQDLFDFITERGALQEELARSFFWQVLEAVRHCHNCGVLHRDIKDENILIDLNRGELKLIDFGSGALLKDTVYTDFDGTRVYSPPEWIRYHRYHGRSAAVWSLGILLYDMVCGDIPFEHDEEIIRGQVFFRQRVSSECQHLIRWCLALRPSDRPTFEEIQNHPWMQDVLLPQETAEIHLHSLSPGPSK
For experiment [9] the target is unchanged. The conditions noted are these: at 1 µM.
Experiment [10] deals with Serine/threonine-protein kinase pim-2 (Homo sapiens) (UniProt Q9P1W9). The conditions noted are these: at 0.1 µM.
Serine/threonine-protein kinase pim-2 (Homo sapiens), sequence (Q9P1W9 whole entry, looked up): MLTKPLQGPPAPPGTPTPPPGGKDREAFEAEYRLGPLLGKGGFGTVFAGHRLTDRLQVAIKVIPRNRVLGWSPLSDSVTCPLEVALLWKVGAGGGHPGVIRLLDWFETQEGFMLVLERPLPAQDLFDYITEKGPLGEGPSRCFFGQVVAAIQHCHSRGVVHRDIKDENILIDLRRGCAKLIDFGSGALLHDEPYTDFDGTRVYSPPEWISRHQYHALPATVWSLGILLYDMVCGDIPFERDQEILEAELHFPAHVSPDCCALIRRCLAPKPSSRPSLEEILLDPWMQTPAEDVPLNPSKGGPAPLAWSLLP
The target is the same in experiment [11]. The settings on record: at 1 µM.
Experiment [12] has as its target Serine/threonine-protein kinase pim-3 (Homo sapiens) (UniProt Q86V86). The conditions noted are these: at 0.1 µM.
The target is the same in experiment [13]. The conditions noted are these: at 1 µM.
Experiment [14] has as its target T2, MAP kinase-activated protein kinase 5 (Homo sapiens) (UniProt Q8IW41).
T2 sequence (whole entry): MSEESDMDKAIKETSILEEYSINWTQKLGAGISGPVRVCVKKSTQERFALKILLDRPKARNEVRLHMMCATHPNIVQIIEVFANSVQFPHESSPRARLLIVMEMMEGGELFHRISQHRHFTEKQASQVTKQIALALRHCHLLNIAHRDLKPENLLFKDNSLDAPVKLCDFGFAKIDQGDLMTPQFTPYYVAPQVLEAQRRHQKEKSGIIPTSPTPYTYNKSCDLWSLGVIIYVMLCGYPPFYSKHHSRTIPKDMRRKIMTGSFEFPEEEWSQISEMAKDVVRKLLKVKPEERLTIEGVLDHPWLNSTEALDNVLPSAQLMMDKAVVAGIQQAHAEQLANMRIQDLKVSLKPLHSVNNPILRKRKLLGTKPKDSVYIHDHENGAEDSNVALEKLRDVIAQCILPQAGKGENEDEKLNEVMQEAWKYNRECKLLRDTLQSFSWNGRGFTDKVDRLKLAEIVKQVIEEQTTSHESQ
The settings on record: at 0.1 µM.

For experiment [15], the target named is T2, MAP kinase-activated protein kinase 5 (Homo sapiens). The settings on record: at 1 µM.
Experiment [16] concerns the target Serine/threonine-protein kinase SIK1 (Homo sapiens) (UniProt P57059). The conditions noted are these: at 0.1 µM.
The target is the same in experiment [17]. The settings on record: at 1 µM.
Experiment [18] concerns the target Serine/threonine-protein kinase SIK2 (Homo sapiens) (UniProt Q9H0K1). The settings on record: at 0.1 µM.
The target is the same in experiment [19]. The settings on record: at 1 µM.
The target in experiment [20] is T3, Serine/threonine-protein kinase TBK1 (Homo sapiens) (UniProt Q9UHD2).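 Note: values are the mean TBK1 inhibition, taken from the GSK PKIS screening data.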
T3 sequence (whole entry): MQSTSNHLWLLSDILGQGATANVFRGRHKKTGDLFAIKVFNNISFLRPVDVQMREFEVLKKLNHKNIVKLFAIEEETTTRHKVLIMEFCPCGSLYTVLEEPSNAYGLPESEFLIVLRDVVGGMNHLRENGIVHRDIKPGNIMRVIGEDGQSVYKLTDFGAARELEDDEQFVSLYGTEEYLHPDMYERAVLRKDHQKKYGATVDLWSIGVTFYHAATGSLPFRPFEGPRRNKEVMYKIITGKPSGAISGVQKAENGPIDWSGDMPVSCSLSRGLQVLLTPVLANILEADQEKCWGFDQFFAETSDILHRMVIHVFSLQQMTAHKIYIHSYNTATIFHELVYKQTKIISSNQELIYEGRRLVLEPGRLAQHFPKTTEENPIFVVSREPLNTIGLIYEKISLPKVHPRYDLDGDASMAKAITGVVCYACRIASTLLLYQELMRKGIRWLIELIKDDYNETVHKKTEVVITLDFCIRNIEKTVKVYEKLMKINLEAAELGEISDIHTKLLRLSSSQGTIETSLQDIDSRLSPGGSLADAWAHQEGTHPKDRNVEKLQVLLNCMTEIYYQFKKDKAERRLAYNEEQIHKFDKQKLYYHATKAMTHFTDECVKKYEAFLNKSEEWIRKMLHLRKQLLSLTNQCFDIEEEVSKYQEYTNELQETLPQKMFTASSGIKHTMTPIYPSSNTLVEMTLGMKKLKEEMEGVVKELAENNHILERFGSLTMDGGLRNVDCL
The settings on record: at 0.1 µM.

Serine/threonine-protein kinase MARK2 (Homo sapiens), sequence (Q7KZI7 whole entry, the tested form may be a part): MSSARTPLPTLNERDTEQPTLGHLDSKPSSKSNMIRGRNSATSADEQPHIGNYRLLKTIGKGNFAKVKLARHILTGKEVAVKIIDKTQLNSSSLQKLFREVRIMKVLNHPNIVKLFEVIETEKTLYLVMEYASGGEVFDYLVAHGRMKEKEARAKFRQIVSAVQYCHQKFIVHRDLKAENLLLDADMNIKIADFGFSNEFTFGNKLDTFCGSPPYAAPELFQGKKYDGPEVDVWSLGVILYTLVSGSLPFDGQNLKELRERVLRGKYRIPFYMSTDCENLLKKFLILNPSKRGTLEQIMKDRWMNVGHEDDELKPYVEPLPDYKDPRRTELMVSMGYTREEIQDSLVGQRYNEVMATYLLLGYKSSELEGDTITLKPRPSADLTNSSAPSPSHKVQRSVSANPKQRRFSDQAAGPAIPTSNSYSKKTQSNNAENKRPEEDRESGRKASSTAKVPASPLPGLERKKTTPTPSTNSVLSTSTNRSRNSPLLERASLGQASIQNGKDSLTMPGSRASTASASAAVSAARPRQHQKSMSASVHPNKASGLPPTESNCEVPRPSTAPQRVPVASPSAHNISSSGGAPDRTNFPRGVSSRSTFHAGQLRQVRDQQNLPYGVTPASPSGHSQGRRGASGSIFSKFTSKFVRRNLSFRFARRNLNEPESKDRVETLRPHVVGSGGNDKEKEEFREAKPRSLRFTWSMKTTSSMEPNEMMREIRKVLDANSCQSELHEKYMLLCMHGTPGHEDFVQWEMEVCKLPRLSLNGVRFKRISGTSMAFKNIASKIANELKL
Serine/threonine-protein kinase SIK1 (Homo sapiens), sequence (P57059 whole entry): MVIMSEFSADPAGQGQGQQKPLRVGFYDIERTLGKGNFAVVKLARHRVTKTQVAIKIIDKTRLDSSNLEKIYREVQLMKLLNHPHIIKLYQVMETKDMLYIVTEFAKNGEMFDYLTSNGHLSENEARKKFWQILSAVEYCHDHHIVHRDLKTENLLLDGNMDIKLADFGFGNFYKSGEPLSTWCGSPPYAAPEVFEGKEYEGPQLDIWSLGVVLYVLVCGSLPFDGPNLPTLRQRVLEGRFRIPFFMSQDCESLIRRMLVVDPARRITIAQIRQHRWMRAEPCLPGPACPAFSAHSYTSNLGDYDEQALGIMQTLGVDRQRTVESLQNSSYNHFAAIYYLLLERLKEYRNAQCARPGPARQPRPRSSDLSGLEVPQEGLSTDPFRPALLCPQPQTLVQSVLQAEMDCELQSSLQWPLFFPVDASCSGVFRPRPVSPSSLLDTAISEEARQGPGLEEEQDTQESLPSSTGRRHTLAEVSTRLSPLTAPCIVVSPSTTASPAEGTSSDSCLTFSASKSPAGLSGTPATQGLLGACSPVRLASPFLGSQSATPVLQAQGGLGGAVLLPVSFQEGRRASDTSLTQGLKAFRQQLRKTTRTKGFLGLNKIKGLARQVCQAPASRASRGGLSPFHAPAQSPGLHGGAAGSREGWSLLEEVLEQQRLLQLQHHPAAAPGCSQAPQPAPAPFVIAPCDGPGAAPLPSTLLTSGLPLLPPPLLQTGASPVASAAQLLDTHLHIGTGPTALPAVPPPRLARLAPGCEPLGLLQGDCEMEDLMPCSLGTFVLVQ

As for `CNC(=O)c1sc(-n2cnc3cc(OC)c(OC)cc32)cc1OCc1ccccc1C(F)(F)F`, the inhibition – broadly, the relative decrease from the control value, in per cent – in experiment [1] was determined as 1.67%; in experiment [2], 0.35%; in experiment [3] it was 0.79%; in experiment [4] it was 4.21%; in experiment [5], 3.69%; in [6], 5.8%. Besides, the inhibition in experiment [7] was 5.01%; in experiment [8], -0.73%; in experiment [9] it was -0.07%; in experiment [10] it was 0.37%; in experiment [11], 0.56%; in experiment [12], -0.77%. The inhibition in experiment [13] is -0.33%; in [14], 1.17%; in experiment [15], 1.03%; in experiment [16] it was 5.73%; in experiment [17], 11.3%; in experiment [18] it was 7.24%. Moreover, the inhibition in [19] amounted to 8.75%; in experiment [20], 1.68%.

With `COc1ccc(-c2nn3ncccc3c2-c2ccnc(Nc3ccc(F)c(F)c3)n2)cc1`, the inhibition worked out at 0.59% in experiment [1]; 1.16% in experiment [2]; 1.41% in [3]; 8.48% in experiment [4]; 10.2% in experiment [5]; 4.94% in experiment [6]. Moreover, the inhibition in experiment [7] is 9.5%; in experiment [8], 0.43%; in experiment [9], 0.69%; in [10], 1.57%; in experiment [11], 4.2%; in experiment [12], 4.52%. For the same compound, the inhibition in experiment [13] was found to be 6.05%; in experiment [14] it was 1.6%; in experiment [15], 4.42%; in experiment [16], 1.5%; in [17], 8.64%; in experiment [18], 8.32%. The results for the inhibition in experiment [19] and in experiment [20] were 7.08% and -2.71%, respectively.

As for `CN1CCC(C(=O)Nc2n[nH]c3nc(-c4ccc(O)cc4)c(Br)cc23)CC1`, the inhibition is 2.87% and -0.48% in experiment [1]; 0.12% and 1.36% in experiment [2]; 1.4% and -0.48% in experiment [3]; 7.58% and -0.16% in [4]; 16.1% and 3.32% in experiment [5]; 4.67% and 1.73% in experiment [6]. Besides, the inhibition in experiment [7] is 9.01% and 2.52%; in experiment [8] it was 5.3% and 6.07%; in experiment [9], 34.8% and 33.4%; in experiment [10], -0.97% and 1.73%; in [11], 14.5% and 16.5%; in experiment [12] it was 8.95% and 8.97%. Moreover, the inhibition is 48.5% and 44.8% in experiment [13]; 1.61% and 0.79% in experiment [14]; 3.66% and 0.86% in experiment [15]; 3.1% and 1.53% in [16]; 9.27% and 8.23% in experiment [17]; 7.89% and -2.04% in experiment [18]. Further, the inhibition in experiment [19] was 9.87% and 5.33%; in experiment [20], 4.48% and 3.27%.

As to `CN(C)CCNC(=O)Nc1ccc(N(C)c2ccnc(Nc3ccc(CS(C)(=O)=O)cc3)n2)cc1`, the inhibition in experiment [1] was 7.11%; in [2] it was 1.26%; in experiment [3], -0.25%; in experiment [4], 2.14%; in experiment [5], 4.59%; in experiment [6], 4.64%. In addition, the inhibition in experiment [7] was 1.59%; in [8], 1.06%; in experiment [9] it was 1.39%; in experiment [10], 0.27%; in experiment [11] it was 2.68%; in experiment [12], -0.48%. Further, the inhibition is -1.2% in experiment [13]; 1.02% in [14]; 0.33% in experiment [15]; 5.41% in experiment [16]; 31.9% in experiment [17]; 8.68% in experiment [18]. Further, the inhibition in experiment [19] is 13.6%; in [20], 2.12%.

`CS(=O)(=O)CCNCc1ccoc1-c1ccc2ncnc(Nc3ccc(OCc4ccccc4)cc3)c2c1`: the inhibition in [1] was -2.18%; in experiment [2] it was 1.27%; in [3], 0.16%; in experiment [4] it was 2.12%; in [5] it was 3.12%; in [6], 0.65%. Moreover, the inhibition is 0.15% in experiment [7]; 0.23% in experiment [8]; -0.94% in [9]; 0.1% in experiment [10]; -0.21% in experiment [11]; 0.58% in experiment [12]. Besides, the inhibition in [13] was -0.84%; in experiment [14], 0.44%; in [15], 0.78%; in [16] it was 2.99%; in experiment [17], 4.48%; in experiment [18], -0.71%. Further, the inhibition in experiment [19] was -0.59%; in experiment [20] it was 0.39%.

On to `COc1cccc(Nc2nccc(-c3cnn4ncccc34)n2)c1`, for which the inhibition in experiment [1] was 21.4%; in [2], -0.19%; in experiment [3] it was -1.63%; in experiment [4], 2.67%; in experiment [5], 27.6%; in [6], 4.4%. The inhibition in experiment [7] is 18.8%; in experiment [8], 0.85%; in experiment [9] it was 6.56%; in experiment [10], 0.37%; in experiment [11], 2.39%; in experiment [12], 2.39%. In addition, the inhibition was 17.6% in experiment [13]; 0.42% in experiment [14]; 3.44% in [15]; 6.56% in [16]; 20.8% in [17]; 4.86% in [18]. For the same compound, the inhibition is 13.6% in [19] and 4.06% in experiment [20].
